Results on eight compounds are retold here after PubChem BioAssay (Tox21).

The nature of experiment [1]: qHTS assay to test for compound auto fluorescence at 535 nm (green) in HEK293 cells (AID 720680).
Experiment [2] in a line: qHTS assay to test for compound auto fluorescence at 460 nm (blue) in HEK293 cell free culture (AID 720681). A digest of the protocol: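 Compounds were added to cell-free DMEM with 10% FBS and fluorescence read directly. The blue channel used 405 nm excitation and 460 nm emission, with triamterene as the reference fluorophore.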
Experiment [3] is described as follows: qHTS assay to test for compound auto fluorescence at 535 nm (green) in HEK293 cell free culture (AID 720682). A digest of the protocol:
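Read-out: 485/535 nm fluorescence intensity, calibrated against fluorescein. Medium only (DMEM + 10% FBS, no cells); test compound or DMSO vehicle added by pintool before plate reading.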

A short description of experiment [4]: qHTS assay to test for compound auto fluorescence at 590 nm (red) in HEK293 cell free culture (AID 720683). In outline:
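Cell-free wells of DMEM with 10% FBS received compound, and intrinsic fluorescence was read at excitation/emission 540/590 nm. Values expressed as equivalence to Rose Bengal sodium.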
A general note: In qHTS, concentration-response curves come from the screen itself.

The nature of experiment [5]: qHTS assay to test for compound auto fluorescence at 590 nm (red) in HepG2 cell free culture (AID 720684). In outline: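 Compounds are added to culture medium (MEM, 10% FBS) lacking cells, then fluorescence is read at excitation 540 nm, emission 590 nm, with Rose Bengal sodium as the equivalency standard.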
Experiment [6] in a line: qHTS assay to test for compound auto fluorescence at 460 nm (blue) in HepG2 cell free culture (AID 720685). A digest of the protocol: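 Compound (23 nL) or DMSO pinned into cell-free MEM with 10% FBS; blue fluorescence read at 405/460 nm excitation/emission, expressed as auto-fluorescence equivalency to triamterene.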
A short description of experiment [7]: qHTS assay to test for compound auto fluorescence at 535 nm (green) in HepG2 cell free culture (AID 720686).
For experiment [8], the target named is Glucocorticoid receptor (Homo sapiens) (UniProt P04150). As to the kind of experiment: qHTS assay to identify small molecule agonists of the glucocorticoid receptor (GR) signaling pathway (AID 720691; active means well fitted activation curve with a large enough effect in the signal ratio in the repeat runs, not every such curve was filed as active; the % refers to the signal ratio). The note with it: GR-bla HeLa, beta-lactamase reporter ratio, 18 h; activation: at 62.4 µM (top of the series). In outline: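 Agonist mode in a HeLa line carrying a GRE-controlled beta-lactamase reporter. Compounds act for 18 h at 37 C before a 2 h room-temperature FRET substrate step and fluorescence reading.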
Chain of Glucocorticoid receptor (Homo sapiens) (P04150 whole entry, looked up): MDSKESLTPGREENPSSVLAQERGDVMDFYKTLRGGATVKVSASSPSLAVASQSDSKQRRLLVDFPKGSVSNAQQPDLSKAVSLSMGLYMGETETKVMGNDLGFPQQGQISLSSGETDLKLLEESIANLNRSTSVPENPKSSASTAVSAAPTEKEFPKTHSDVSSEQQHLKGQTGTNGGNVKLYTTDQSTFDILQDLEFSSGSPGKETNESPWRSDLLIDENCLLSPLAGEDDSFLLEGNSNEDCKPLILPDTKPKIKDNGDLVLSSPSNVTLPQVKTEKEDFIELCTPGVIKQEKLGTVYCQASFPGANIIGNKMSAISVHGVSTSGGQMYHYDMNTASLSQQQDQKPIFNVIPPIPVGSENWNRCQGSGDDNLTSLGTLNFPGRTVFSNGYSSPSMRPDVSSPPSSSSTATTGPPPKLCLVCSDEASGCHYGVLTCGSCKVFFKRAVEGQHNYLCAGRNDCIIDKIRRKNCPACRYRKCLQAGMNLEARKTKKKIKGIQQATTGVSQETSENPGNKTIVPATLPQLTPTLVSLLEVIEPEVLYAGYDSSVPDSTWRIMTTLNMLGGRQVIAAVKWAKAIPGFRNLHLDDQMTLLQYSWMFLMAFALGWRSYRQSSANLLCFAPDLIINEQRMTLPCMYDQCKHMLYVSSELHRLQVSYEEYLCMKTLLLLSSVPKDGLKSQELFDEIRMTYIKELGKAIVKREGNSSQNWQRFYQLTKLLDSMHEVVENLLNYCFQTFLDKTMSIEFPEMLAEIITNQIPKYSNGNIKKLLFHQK

Experiment [9] has the same target. As to the kind of experiment: qHTS assay to identify small molecule antagonists of the glucocorticoid receptor (GR) signaling pathway (AID 720692; active means well fitted inhibition curve with a large enough effect in the signal ratio in the repeat runs, not every such curve was filed as active; the % refers to the signal ratio). A digest of the protocol: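 Cells plated, rested 4 h at 37 C/5% CO2; compounds in DMSO pin-transferred; dexamethasone added to 5 nM final; 18 h at 37 C; B/G FRET substrate added, 2 h room temperature; fluorescence measured.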

A short description of experiment [10]: qHTS assay to identify small molecule antagonists of the glucocorticoid receptor (GR) signaling pathway - cell viability counter screen (AID 720693). Further: nearly all actives have a fitted effect of over 55% in size.
The nature of experiment [11]: qHTS assay for identifying genotoxic compounds that show differential cytotoxicity against isogenic chicken DT40 cell lines with known DNA damage response pathways - wild type cell line (AID 743012). Further: nearly all actives have a fitted effect of over 60% in size. Further: potency means the concentration at half of the fitted maximal effect. A digest of the protocol:
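Cells (DT40 wild type, 300/well) are treated with DMSO-dissolved compounds after a ~0.5 h pre-incubation and kept 40 h at 37 C/5% CO2. Viability is then measured by CellTiter-Glo luminescence following 30 min at room temperature.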

Experiment [12] in a line: qHTS assay for identifying genotoxic compounds that show differential cytotoxicity against isogenic chicken DT40 cell lines with known DNA damage response pathways - Rev3 mutant cell line (AID 743014). Further: nearly all actives have a fitted effect of over 55% in size. Further: potency means the concentration at half of the fitted maximal effect.
Experiment [13] is described as follows: qHTS assay for identifying genotoxic compounds that show differential cytotoxicity against isogenic chicken DT40 cell lines with known DNA damage response pathways - Rad54/Ku70 mutant cell line (AID 743015). Further: nearly all actives have a fitted effect of over 60% in size. Further: potency means the concentration at half of the fitted maximal effect.
The nature of experiment [14]: qHTS assay to identify small molecule antagonists of the androgen receptor (AR) signaling pathway - cell viability counter screen (AID 743033; further: nearly all actives have a fitted effect of over 45% in size).
Experiment [15] in a line: qHTS assay to identify small molecule antagonists of the androgen receptor (AR) signaling pathway using the MDA cell line - cell viability counter screen (AID 743041; further: nearly all actives have a fitted effect of over 45% in size). In outline: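 Same-well cytotoxicity was assessed by CellTiter-Fluor in MDA-kb2 AR-luc cells after 16 h of compound treatment under R1881 agonism.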
Experiment [16] is described as follows: qHTS assay to test for compound auto fluorescence at 460 nm (blue) in HepG2 cells (AID 720687). In outline:
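HepG2 cells in MEM with 10% FBS, attached overnight at 37 C, were exposed to compound or DMSO for 1 hr at 37 C, 5% CO2. Blue fluorescence was read at 405/460 nm, with triamterene as reference fluorophore.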

Experiment [17] deals with Androgen receptor (Homo sapiens) (UniProt P10275). The experiment can be described thus: qHTS assay to identify small molecule antagonists of the androgen receptor (AR) signaling pathway (AID 743035; active means well fitted inhibition curve with a large enough effect in the signal ratio in the repeat runs, not every such curve was filed as active; the % refers to the signal ratio). A digest of the protocol: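 Antagonism is scored as loss of R1881-driven beta-lactamase reporter expression in HEK293 cells carrying the reporter under a UAS element, after 16 h co-treatment at 37C and a 2 h room-temperature FRET substrate read.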
Chain of Androgen receptor (Homo sapiens) (P10275 whole entry, looked up): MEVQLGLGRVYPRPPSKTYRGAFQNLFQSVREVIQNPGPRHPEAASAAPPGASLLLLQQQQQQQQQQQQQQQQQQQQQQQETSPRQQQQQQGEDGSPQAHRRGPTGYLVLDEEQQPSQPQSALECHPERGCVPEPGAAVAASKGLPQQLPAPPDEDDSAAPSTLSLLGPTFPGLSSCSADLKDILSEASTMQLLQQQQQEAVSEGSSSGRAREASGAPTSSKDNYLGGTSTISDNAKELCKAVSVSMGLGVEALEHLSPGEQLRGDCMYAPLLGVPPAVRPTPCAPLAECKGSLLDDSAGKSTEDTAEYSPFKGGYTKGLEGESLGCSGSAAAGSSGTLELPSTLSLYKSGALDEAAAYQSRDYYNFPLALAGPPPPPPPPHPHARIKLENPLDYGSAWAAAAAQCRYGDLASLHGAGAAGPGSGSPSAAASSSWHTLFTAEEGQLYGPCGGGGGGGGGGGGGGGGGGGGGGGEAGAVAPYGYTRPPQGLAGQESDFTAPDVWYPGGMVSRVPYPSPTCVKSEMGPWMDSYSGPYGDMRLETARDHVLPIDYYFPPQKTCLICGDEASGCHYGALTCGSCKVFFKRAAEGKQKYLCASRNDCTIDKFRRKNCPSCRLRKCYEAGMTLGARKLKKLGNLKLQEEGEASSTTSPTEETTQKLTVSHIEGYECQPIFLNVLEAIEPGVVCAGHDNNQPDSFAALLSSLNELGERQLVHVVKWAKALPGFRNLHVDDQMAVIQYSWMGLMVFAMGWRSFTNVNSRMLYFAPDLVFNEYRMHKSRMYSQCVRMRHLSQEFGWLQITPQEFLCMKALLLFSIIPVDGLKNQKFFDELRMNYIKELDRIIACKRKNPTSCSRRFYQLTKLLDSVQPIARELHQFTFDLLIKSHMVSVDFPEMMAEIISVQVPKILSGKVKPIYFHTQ

Experiment [18] shares this target. As to the kind of experiment: qHTS assay to identify small molecule agonists of the androgen receptor (AR) signaling pathway (AID 743036; active means well fitted activation curve with a large enough effect in the signal ratio in the repeat runs, with a control signal flat, not every such curve was filed as active; the % refers to the signal ratio). A digest of the protocol: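 HEK293 cells stably carrying a UAS-driven beta-lactamase reporter (GeneBLAzer AR-UAS-bla-GripTite) were plated at 2,000 cells/well, rested 4 h at 37C, then exposed to compounds in DMSO for 16 h. LiveBLAzer B/G FRET substrate was added for 2 h at room temperature; fluorescence read.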

Experiment [19] has the same target. As to the kind of experiment: qHTS assay to identify small molecule agonists of the androgen receptor (AR) signaling pathway using the MDA cell line (AID 743040; further: nearly all actives have a fitted effect of over 20% in size). A digest of the protocol: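 Human breast carcinoma MDA-kb2 reporter cells (MMTV-luc, AR/GR elements) were treated for 16 h at 37C in 0% CO2 following a 5 h settling period. Signal was quantified by ONE-Glo luminescence.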

Experiment [20] has the same target. The experiment can be described thus: qHTS assay to identify small molecule antagonists of the androgen receptor (AR) signaling pathway using the MDA cell line (AID 743042; further: nearly all actives have a fitted effect of over 55% in size). In outline:
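MDA-kb2 breast carcinoma cells carrying MMTV-luciferase (AR/GR responsive) were co-treated with compounds and the agonist R1881 for 16 h at 37C. Inhibition read as ONE-Glo luminescence; CellTiter-Fluor fluorescence measured in parallel for cytotoxicity.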

Values joined by “and” are separate entries in the source; they are usually repeats but may differ in a detail not shown here. Identical values can stand only once. Results filed as inconclusive are left out. Active and inactive are the calls of the source. Unless noted, the call rests on the fitted dose curve; in most records, active means well fitted curve in the direction sought with a large enough effect in the repeat runs; inconclusive means weak or mixed curves; inactive means no such curve, though single readings can be large; an effect the other way counts as inactive or inconclusive.

On to `O=C(O)C1CCCN1` (configuration not stated), for which the Potency result in experiment [1], in experiment [2], in experiment [3], in experiment [4], in experiment [5] and in experiment [7] was “inactive” each time. The Potency entry in [8], in experiment [9], in [10], in experiment [11], in [12] and in experiment [13] was “inactive” in each case. Also, the Potency result in [14] and in experiment [15] was “inactive” in each case. The call in experiment [6] was inactive.
Regarding `COc1cc([C@@H]2c3cc4c(cc3C(O[C@@H]3O[C@@H]5CO[C@@H](C)O[C@H]5[C@H](O)[C@H]3O)C3COC(=O)[C@@H]32)OCO4)cc(OC)c1OP(=O)(O)O` (some centres not stated), the Potency result in experiment [1], in experiment [2], in [3], in [4], in experiment [5] and in experiment [7] was “inactive” in each case. For the same compound, the Potency result in experiment [10], in experiment [14] and in experiment [15] was “inactive” each time. Also, the compound was called inactive in experiment [6] and in experiment [16]. Moreover, the Potency in experiment [12] was 1.68 µM (active) and 2.37 µM (active); in experiment [13], 53.1 nM (active) and 75 nM (active).
Take `CC(O)[C@H]1CC[C@H]2[C@@H]3CC[C@@H]4C[C@@H](O)CC[C@]4(C)[C@H]3CC[C@]12C` (some centres not stated): the Potency result in experiment [1], in experiment [2], in [3], in experiment [4], in experiment [5] and in experiment [7] was “inactive” in each case. The Potency entry in experiment [10], in experiment [14] and in experiment [15] was “inactive” each time. Moreover, the call in experiment [6] and in experiment [16] was inactive.
Take `O=C(COc1ccc(Cl)cc1)OCCNC12CC3CC(CC(C3)C1)C2`: the Potency result in [1], in experiment [2], in experiment [3], in experiment [4], in experiment [5] and in experiment [7] was “inactive” in each case. Further, the Potency entry in [10], in [11], in experiment [14] and in experiment [15] was “inactive” in each case. The result in experiment [6] and in experiment [16] was inactive.
`O=C(Cn1c(=O)sc2ccc(Cl)cc21)N1CCN(CCO)CC1`: the Potency entry in experiment [1], in experiment [2], in experiment [3], in [4], in [5] and in experiment [8] was “inactive” throughout. For the same compound, the Potency result in experiment [9], in experiment [10], in [13] and in [14] was “inactive” each time. The result in [6] and in experiment [16] was inactive.
In the case of `C=CCN1CCCC1CNC(=O)c1cc(S(N)(=O)=O)cc(OC)c1OC` (configuration not stated), the Potency entry in [1], in experiment [2], in [3], in experiment [4], in experiment [5] and in experiment [7] was “inactive” in each case. In addition, the Potency result in [8], in experiment [9], in experiment [10], in experiment [11], in [12] and in [14] was “inactive” throughout. The Potency entry in experiment [15] is “inactive”. In [6], the compound was called inactive.
For the compound `OC[C@H]1OC([S-])[C@H](O)[C@@H](O)[C@@H]1O.[Au+]` (some centres not stated), the Potency result in experiment [1], in experiment [2], in experiment [3], in experiment [4], in experiment [5] and in experiment [7] was “inactive” in each case. Besides, the Potency result in experiment [10], in experiment [12], in experiment [14] and in experiment [15] was “inactive” throughout. In addition, in [6], the compound was called inactive. For the same compound, in experiment [11], the Potency is 10.6 µM (active).
On to `CC1(C)S[C@@H]2[C@H](NC(=O)C3(N)CCCCC3)C(=O)N2[C@H]1C(=O)O`, for which the Potency result in experiment [1], in experiment [2], in [3], in [4], in experiment [5] and in [7] was “inactive” each time. In addition, the Potency result in experiment [8], in experiment [10], in experiment [11], in experiment [12], in [13] and in [14] was “inactive” each time. The Potency entry in [17], in [18], in [19], in [15] and in experiment [20] was “inactive” throughout. Further, in experiment [6], the compound was called inactive.
